# Assay results as given in article PMC7862700, “An all-to-all approach to the identification of sequence-specific readers for epigenetic DNA modifications on cytosine”.
# Key:
# Assay in all cases: DAPPL (digital affinity profiling via proximity ligation, sequencing); 10 mM Tris-HCl pH 7.5, 50 mM NaCl, 1 mM DTT, 4% glycerol, room temperature, 30 min; GST-TFs on glutathione beads, 16-mer random dsDNA library, 0.1% formaldehyde crosslink after washing; high values mean tight binding
# [1] = target: T1, FLI1 (Homo sapiens, UniProt Q01543 1-452); conditions: protein: recombinant; tags: N-terminal GST; dsDNA, one strand shown
# T1 sequence: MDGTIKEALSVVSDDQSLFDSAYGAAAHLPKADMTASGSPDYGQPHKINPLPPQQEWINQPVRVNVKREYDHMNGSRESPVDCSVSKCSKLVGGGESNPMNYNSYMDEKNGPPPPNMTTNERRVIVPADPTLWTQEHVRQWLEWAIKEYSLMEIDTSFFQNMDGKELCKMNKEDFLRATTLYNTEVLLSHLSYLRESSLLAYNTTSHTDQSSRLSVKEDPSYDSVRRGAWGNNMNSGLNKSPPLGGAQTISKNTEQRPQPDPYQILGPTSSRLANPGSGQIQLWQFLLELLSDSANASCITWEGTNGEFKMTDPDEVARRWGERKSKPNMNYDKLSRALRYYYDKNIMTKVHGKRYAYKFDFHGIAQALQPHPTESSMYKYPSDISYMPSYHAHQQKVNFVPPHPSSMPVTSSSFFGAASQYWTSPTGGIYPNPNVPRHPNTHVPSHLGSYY
# In short: (§1)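 Pools of DNA-barcoded human transcription factors, expressed in yeast as GST fusions on glutathione beads and combined with a tag-only sample, were incubated with 200 nmole of a 16-mer random double-stranded DNA library. Incubation took 30 min at room temperature in Tris/NaCl/DTT/glycerol buffer and was followed by washing, 0.1% formaldehyde crosslinking, proximity ligation (BsaI/T4 ligase, 1 h, 37 °C), PCR amplification and sequencing on an Illumina NextSeq500. Binding signal is the ratio of a hexamer's read frequency for a factor to its frequency for the tag-only sample.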
# [2] = target: T2, ELK1 (Homo sapiens, UniProt P19419 1-428); conditions: protein: recombinant; tags: N-terminal GST; dsDNA, one strand shown
# T2 sequence: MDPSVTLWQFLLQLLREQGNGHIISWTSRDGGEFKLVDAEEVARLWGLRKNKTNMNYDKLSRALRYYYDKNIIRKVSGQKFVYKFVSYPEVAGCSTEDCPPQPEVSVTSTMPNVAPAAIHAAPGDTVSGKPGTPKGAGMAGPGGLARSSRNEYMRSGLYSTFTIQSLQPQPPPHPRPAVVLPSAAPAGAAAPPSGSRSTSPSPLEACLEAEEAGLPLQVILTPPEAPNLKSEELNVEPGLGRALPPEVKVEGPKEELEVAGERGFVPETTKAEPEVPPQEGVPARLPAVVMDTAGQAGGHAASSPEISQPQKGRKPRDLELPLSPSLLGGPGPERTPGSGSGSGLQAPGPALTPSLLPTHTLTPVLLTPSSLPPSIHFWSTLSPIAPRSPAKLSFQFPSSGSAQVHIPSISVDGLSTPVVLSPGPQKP
# In short: as §1
# [3] = target: T3, GABPA (Homo sapiens, UniProt Q06546 1-454); conditions: protein: recombinant; tags: N-terminal GST; dsDNA, one strand shown
# T3 sequence: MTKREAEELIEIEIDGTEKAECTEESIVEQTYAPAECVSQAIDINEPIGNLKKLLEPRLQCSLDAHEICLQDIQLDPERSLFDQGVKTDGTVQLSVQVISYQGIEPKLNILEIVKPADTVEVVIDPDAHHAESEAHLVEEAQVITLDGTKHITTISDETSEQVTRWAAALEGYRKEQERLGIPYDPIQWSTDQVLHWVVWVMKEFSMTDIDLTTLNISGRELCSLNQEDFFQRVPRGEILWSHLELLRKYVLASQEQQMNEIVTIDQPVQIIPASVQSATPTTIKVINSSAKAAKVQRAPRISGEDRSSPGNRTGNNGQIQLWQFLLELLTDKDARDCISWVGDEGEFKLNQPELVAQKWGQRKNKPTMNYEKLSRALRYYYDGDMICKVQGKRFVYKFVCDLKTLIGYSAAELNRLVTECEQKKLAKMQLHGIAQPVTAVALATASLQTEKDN
# In short: as §1
# [4] = target: T4, ERG (Homo sapiens, UniProt P11308 1-479); conditions: protein: recombinant; tags: N-terminal GST; dsDNA, one strand shown
# T4 sequence: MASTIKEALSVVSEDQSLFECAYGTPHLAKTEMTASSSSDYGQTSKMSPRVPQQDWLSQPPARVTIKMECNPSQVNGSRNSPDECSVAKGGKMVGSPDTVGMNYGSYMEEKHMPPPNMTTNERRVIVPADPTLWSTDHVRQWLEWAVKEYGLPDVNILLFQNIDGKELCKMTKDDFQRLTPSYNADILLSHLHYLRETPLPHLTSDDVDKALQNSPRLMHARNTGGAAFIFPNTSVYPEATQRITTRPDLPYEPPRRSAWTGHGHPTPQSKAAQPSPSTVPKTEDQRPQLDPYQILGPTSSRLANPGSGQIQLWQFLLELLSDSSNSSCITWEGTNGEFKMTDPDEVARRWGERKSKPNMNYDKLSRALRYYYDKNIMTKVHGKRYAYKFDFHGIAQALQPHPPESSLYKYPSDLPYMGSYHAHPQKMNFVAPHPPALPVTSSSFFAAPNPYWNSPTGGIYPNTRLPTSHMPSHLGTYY
# In short: as §1
# [5] = target: ELF1 (Homo sapiens, UniProt P32519 1-619); conditions: protein: recombinant; tags: N-terminal GST; dsDNA, one strand shown
# In short: as §1
# [6] = target: T5, EHF (Homo sapiens, UniProt Q9NZC4 1-300); conditions: protein: recombinant; tags: N-terminal GST; dsDNA, one strand shown
# T5 sequence: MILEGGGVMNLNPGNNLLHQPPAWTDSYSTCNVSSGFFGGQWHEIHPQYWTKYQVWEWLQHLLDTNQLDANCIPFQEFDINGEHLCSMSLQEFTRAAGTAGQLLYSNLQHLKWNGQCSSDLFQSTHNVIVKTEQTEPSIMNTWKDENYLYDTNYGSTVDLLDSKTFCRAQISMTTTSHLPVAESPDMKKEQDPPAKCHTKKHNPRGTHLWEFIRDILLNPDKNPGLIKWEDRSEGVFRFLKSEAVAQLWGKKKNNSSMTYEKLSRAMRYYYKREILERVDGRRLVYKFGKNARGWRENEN
# In short: as §1
# [7] = target: SPI1 (Homo sapiens, UniProt P17947 1-270); conditions: protein: recombinant; tags: N-terminal GST; dsDNA, one strand shown
# In short: as §1
# [8] = target: SPIB (Homo sapiens, UniProt Q01892 1-262); conditions: protein: recombinant; tags: N-terminal GST; dsDNA, one strand shown
# In short: as §1
# [9] = target: T6, ELK3 (Homo sapiens, UniProt P41970 1-407); conditions: protein: recombinant; tags: N-terminal GST; dsDNA, one strand shown
# T6 sequence: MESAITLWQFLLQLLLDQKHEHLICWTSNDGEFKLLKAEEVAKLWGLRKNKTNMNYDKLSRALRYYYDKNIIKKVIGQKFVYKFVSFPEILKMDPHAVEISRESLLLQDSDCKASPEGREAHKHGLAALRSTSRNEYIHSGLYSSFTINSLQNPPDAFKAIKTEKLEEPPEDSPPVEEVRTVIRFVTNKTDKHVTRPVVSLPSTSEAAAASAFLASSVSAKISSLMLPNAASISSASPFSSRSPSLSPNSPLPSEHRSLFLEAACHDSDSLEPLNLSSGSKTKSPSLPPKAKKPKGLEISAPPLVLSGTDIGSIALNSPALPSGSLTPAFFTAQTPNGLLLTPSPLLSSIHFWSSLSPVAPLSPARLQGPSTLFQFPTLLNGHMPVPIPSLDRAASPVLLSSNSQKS
# In short: as §1
# [10] = target: T7, FEV (Homo sapiens, UniProt Q99581 1-238); conditions: protein: recombinant; tags: N-terminal GST; dsDNA, one strand shown
# T7 sequence: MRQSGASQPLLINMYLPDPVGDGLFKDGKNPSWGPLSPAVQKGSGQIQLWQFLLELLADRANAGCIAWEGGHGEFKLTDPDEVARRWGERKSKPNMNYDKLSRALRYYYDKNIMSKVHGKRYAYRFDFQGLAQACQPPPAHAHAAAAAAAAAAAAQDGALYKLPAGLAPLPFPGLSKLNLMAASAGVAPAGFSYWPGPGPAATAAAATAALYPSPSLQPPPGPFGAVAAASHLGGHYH
# In short: as §1
# [11] = target: ETV5 (Homo sapiens, UniProt P41161 1-510); conditions: protein: recombinant; tags: N-terminal GST; dsDNA, one strand shown
# In short: as §1
# [12] = target: HSF1 (Homo sapiens, UniProt Q00613 1-529); conditions: protein: recombinant; tags: N-terminal GST; chain copies: 3; dsDNA, one strand shown
# In short: as §1
# [13] = target: T8, SPIC (Homo sapiens, UniProt Q8N5J4 1-248); conditions: protein: recombinant; tags: N-terminal GST; dsDNA, one strand shown
# T8 sequence: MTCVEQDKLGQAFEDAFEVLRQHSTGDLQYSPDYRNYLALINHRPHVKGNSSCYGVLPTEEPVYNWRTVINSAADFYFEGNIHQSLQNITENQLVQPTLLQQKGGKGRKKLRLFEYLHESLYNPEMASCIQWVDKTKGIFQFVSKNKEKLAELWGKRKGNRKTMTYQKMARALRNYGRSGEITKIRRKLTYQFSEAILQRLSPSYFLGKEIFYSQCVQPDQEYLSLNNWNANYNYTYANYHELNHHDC
# In short: as §1
# [14] = target: ELF4 (Homo sapiens, UniProt Q99607 1-663); conditions: protein: recombinant; tags: N-terminal GST; dsDNA, one strand shown
# In short: as §1
# [15] = target: T9, ELK4 (Homo sapiens, UniProt P28324-2 1-405); conditions: protein: recombinant; tags: N-terminal GST; dsDNA, one strand shown
# T9 sequence: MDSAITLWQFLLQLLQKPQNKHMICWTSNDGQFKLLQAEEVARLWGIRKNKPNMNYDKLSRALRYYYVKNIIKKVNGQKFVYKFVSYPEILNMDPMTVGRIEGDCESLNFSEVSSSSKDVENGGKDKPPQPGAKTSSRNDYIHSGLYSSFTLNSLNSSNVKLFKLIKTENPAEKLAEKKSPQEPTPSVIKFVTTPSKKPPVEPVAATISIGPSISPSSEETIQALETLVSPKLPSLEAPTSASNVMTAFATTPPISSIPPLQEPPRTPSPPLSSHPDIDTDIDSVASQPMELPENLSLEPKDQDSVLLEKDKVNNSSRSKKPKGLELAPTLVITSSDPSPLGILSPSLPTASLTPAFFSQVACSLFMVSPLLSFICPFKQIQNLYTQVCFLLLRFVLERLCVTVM
# In short: as §1
# [16] = target: T10, ETV2 (Homo sapiens, UniProt O00321 1-342); conditions: protein: recombinant; tags: N-terminal GST; dsDNA, one strand shown
# T10 sequence: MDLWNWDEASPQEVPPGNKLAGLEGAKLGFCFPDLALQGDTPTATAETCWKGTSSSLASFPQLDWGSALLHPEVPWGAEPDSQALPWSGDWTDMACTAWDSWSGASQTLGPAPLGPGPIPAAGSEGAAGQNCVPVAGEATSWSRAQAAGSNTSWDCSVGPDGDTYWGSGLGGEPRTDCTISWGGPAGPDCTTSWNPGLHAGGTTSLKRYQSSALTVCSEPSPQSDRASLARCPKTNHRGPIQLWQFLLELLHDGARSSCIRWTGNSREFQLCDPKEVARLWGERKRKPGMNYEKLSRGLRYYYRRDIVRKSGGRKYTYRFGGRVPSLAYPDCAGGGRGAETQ
# In short: as §1
# [17] = target: T11, ELF3 (Homo sapiens, UniProt P78545 1-371); conditions: protein: recombinant; tags: N-terminal GST; dsDNA, one strand shown
# T11 sequence: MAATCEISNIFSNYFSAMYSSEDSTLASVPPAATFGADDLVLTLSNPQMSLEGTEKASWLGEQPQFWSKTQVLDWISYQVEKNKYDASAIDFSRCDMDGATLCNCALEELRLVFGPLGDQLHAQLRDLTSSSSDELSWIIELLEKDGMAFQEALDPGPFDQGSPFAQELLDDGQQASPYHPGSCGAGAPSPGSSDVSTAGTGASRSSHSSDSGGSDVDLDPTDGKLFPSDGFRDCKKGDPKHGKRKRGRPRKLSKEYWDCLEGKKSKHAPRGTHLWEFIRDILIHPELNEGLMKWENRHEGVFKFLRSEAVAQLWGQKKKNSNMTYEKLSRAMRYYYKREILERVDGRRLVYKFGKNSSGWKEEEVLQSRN
# In short: as §1
# [18] = target: CRX (Homo sapiens, UniProt O43186 1-299); conditions: protein: recombinant; tags: N-terminal GST; dsDNA, one strand shown
# In short: as §1
# [19] = target: ETV1 (Homo sapiens, UniProt P50549 1-477); conditions: protein: recombinant; tags: N-terminal GST; dsDNA, one strand shown
# In short: as §1
# HSF1, sequence (Q00613 whole entry): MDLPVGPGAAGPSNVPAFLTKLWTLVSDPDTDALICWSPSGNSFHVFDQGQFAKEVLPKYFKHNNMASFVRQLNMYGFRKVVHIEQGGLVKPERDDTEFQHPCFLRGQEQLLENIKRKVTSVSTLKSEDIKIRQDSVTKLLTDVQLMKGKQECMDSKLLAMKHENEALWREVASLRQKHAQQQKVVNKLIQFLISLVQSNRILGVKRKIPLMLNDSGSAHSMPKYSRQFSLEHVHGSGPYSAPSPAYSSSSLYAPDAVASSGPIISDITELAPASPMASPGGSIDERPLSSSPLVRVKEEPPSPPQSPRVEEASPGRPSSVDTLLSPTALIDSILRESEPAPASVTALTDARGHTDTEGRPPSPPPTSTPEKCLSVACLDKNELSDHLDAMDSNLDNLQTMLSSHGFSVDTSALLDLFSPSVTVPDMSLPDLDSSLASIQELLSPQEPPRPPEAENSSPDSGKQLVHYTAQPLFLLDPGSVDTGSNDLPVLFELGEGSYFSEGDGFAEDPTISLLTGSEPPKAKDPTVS
# ELF1, sequence (P32519 whole entry): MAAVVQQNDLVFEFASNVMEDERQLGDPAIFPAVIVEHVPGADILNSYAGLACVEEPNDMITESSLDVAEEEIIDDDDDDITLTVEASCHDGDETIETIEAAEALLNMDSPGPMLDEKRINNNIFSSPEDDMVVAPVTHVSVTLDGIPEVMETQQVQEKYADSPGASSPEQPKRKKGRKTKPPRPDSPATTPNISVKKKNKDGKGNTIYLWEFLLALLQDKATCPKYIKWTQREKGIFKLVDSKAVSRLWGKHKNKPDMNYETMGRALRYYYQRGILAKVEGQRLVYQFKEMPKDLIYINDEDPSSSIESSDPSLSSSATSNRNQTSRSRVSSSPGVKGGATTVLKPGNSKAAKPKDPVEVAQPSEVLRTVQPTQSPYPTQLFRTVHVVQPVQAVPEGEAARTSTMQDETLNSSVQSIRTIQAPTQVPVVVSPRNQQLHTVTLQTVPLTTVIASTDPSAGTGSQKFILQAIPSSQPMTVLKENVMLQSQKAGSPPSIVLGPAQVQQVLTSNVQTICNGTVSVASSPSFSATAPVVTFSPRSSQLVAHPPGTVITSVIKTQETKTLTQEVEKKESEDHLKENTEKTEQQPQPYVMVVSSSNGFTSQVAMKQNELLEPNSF
# ETV1, sequence (P50549 whole entry): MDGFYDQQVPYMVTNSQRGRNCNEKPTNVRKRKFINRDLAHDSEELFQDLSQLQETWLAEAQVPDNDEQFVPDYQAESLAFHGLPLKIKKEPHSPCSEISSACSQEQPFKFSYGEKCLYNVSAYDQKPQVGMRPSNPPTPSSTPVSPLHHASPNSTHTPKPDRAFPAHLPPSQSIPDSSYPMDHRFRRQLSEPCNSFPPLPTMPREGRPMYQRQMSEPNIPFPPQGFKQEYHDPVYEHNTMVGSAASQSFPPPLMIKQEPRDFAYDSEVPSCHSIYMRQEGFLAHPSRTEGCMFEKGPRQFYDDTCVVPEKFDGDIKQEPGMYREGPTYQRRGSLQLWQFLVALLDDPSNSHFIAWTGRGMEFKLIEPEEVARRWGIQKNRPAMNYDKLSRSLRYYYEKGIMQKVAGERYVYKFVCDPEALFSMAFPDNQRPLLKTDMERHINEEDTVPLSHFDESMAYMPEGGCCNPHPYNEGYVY
# SPIB, sequence (Q01892 whole entry): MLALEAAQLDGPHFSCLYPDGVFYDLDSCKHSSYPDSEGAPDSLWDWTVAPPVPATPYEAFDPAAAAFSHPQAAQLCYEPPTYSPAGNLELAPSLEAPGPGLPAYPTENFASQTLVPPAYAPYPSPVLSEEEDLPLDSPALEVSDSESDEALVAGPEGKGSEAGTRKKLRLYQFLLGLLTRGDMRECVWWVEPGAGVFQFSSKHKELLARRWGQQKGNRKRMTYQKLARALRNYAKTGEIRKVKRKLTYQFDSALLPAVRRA
# ELF4, sequence (Q99607 whole entry): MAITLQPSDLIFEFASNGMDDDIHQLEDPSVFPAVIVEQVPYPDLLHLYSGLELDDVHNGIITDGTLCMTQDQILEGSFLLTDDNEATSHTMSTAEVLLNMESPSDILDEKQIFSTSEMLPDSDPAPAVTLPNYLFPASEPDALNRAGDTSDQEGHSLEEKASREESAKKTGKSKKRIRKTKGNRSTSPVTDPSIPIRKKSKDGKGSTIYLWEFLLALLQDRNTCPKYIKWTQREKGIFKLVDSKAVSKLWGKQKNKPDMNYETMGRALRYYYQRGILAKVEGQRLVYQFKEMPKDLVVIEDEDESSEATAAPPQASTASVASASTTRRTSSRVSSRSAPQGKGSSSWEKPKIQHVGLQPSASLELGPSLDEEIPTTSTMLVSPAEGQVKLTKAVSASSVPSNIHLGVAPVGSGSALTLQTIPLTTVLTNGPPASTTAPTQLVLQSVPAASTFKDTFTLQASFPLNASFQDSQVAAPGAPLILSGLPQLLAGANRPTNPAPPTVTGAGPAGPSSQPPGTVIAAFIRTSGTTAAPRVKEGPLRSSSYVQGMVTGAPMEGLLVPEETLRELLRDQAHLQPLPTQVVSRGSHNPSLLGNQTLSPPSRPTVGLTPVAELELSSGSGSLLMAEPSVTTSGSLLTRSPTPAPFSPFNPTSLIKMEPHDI
# ETV5, sequence (P41161 whole entry): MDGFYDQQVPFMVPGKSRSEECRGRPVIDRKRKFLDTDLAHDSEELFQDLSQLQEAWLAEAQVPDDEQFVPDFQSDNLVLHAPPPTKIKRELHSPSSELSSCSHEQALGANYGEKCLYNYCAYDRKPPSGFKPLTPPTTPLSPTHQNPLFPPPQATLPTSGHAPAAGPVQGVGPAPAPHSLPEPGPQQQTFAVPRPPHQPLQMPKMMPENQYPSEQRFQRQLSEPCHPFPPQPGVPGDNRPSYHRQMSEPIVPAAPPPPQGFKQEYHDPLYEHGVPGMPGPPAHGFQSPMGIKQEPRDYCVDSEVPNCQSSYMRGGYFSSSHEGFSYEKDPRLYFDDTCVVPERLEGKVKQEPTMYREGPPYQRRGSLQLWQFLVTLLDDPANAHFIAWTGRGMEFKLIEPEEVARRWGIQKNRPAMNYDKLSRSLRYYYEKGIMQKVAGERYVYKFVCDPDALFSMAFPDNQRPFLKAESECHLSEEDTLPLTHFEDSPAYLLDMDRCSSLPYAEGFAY
# CRX, sequence (O43186 whole entry): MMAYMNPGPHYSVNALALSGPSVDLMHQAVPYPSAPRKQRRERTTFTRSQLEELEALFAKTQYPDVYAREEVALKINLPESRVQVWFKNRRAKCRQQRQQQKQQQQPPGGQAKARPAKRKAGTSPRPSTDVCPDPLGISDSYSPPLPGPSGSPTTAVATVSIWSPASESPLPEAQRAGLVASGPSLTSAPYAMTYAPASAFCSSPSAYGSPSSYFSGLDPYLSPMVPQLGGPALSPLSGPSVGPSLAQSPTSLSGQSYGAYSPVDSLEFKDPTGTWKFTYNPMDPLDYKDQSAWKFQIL
sequence,measurement,setting,value
CTATAA,binding signal,[1],"1.26 fold enrichment (6-mer frequency, TF over GST control)"
same,binding signal,[2],"1.22 fold enrichment (6-mer frequency, TF over GST control)"
same,binding signal,[3],"1.18 fold enrichment (6-mer frequency, TF over GST control)"
same,binding signal,[4],"1.2 fold enrichment (6-mer frequency, TF over GST control)"
same,binding signal,[5],"1.27 fold enrichment (6-mer frequency, TF over GST control)"
same,binding signal,[6],"1.12 fold enrichment (6-mer frequency, TF over GST control)"
same,binding signal,[7],"1.25 fold enrichment (6-mer frequency, TF over GST control)"
same,binding signal,[8],"1.35 fold enrichment (6-mer frequency, TF over GST control)"
same,binding signal,[9],"1.25 fold enrichment (6-mer frequency, TF over GST control)"
same,binding signal,[10],"1.16 fold enrichment (6-mer frequency, TF over GST control)"
same,binding signal,[11],"1.23 fold enrichment (6-mer frequency, TF over GST control)"
same,binding signal,[12],"1.51 fold enrichment (6-mer frequency, TF over GST control)"
same,binding signal,[13],"1.35 fold enrichment (6-mer frequency, TF over GST control)"
same,binding signal,[14],"1.26 fold enrichment (6-mer frequency, TF over GST control)"
same,binding signal,[15],"1.36 fold enrichment (6-mer frequency, TF over GST control)"
same,binding signal,[16],"1.15 fold enrichment (6-mer frequency, TF over GST control)"
same,binding signal,[17],"1.25 fold enrichment (6-mer frequency, TF over GST control)"
same,binding signal,[18],"1.83 fold enrichment (6-mer frequency, TF over GST control)"
same,binding signal,[19],"1.2 fold enrichment (6-mer frequency, TF over GST control)"
